Screens (PubChem BioAssay)
A selection: hits, their analogues and other compounds. The true share with any hit is near 3.9%.
ATXN viability = cell viability loss in ATXN counter-screen | S2 cells (HEK-293 line with an ATXN2-luciferase reporter) viability, CellTiter-Fluor protease fluorescence, 24 h | Potency, µM (titrated, usually from 56.7 µM), hits mostly cytotoxic | hit rate 0.49% among 400,000; also: nearly all actives have a fitted effect of over 40% in size
ATXN2 expr inh = reduces ATXN2 reporter expression in HEK-293 cells; Potency, µM (titrated, usually from 57 µM), for inactives: at the top dose activity change, negative = inhibition, most hits filed as inhibitors; AID 1745845; HEK-293 ATXN2-luciferase reporter, luminescence, 24 h; hit rate 0.72% among 360,000; also: % is scaled to controls: 0 for no effect and ±100 for the full control effect; nearly all actives have a fitted effect of over 55% in size
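ATXN2-luciferase reporter cells (luciferase flanked by upstream and downstream ATXN2 gene portions) were treated 24 h at 37 °C with compounds at up to 57 uM. SteadyGlo luminescence gave expression; GF-AFC fluorescence gave viability.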
TGFb inhibitor = blocks TGF-b signaling | Potency, µM (titrated, usually from 46.1 µM), inactives show top-dose activity, negative = inhibition, usual class: inhibitors | hit rate 1.2% among 410,000 | HepG2 CAGA-GFP TGF-b/SMAD3 reporter, GFP fluorescence, 18 h; TGF-beta stimulated, 500 pg/mL final; also: % is scaled to controls: 0 for no effect and ±100 for the full control effect; nearly all actives have a fitted effect of over 65% in size
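Inhibition of TGF-beta-driven CAGA-GFP reporter expression in HEPG2 cells is measured by cellular GFP fluorescence after 18 h stimulation with 500 pg/mL recombinant TGF-beta in 1% FBS medium at 37 degrees C.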
HT1080 IDH1KD tx = HT-1080 IDH1 knockdown cell toxicity (counter line); HT-1080 IDH1 knockdown viability, ATP luminescence, 48 h; Potency, µM (highest dose often 46.1 µM), for inactives: at the highest dose activity, negative = toxicity, actives largely listed as cytotoxic; hit rate 2% among 360,000;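 also: 0% = DMSO wells and -100% = cell-free medium wells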
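In this qHTS, HT-1080 cells depleted of IDH1 are exposed for 48 h at 37 °C to compound titrations. Toxicity is scored from CellTiter-Glo luminescence, with DMSO as full viability and medium alone as none.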
HepG2 tox-1 = kills HepG2 cells in TGF-b inhibitor counter-screen | Potency, µM (top dose mostly 46.1 µM), for the others: at the top dose activity change, negative = cytotoxicity, most hits filed as cytotoxic | HepG2 CAGA-GFP viability, ATP luminescence, 18 h | AID 588856 | hit rate 0.76% among 410,000
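HepG2 CAGA-GFP cells (1000/well, DMEM with 1% FBS) received compound, then TGF-beta at 500 pg/mL final, and were incubated 18 hours at 37 degrees C. Viability was read by CellTiter-Glo luminescence. Media-only wells were set as complete cell-killing and DMSO as no toxicity.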
HT1080NT lethal = kills 2HG-producing HT-1080-NT fibrosarcoma cells. hit rate 1.6% among 360,000. Potency, µM (doses to about 46.1 µM), for the others: top-dose activity, negative = less viability, actives largely listed as cytotoxic. HT-1080-NT fibrosarcoma viability, CellTiter-Glo ATP luminescence, 48 h. AID 686970;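 also: NT is the 2HG producing partner of a matched IDH1 knockdown line; 0% = DMSO-treated cells and -100% = media-only wells without cells; nearly all actives have a fitted effect of over 55% in size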
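Viability by CellTiter-Glo luminescence after 48 h compound exposure at 37C of HT-1080-NT cells (750/well, RPMI, 5% FBS). % activity scaled between DMSO wells and medium-only wells, then curve-fitted and categorized by curve class.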
TGFb confirm = confirmation of TGF-b signaling inhibitors in HepG2 reporter cells; HepG2 CAGA-GFP TGF-b reporter, GFP fluorescence, 18 h; cells stimulated with TGF-beta, 500 pg/mL; Potency, µM (series often up to 46.1 µM), without a hit: at the highest dose activity, negative = inhibition, hits mostly inhibitors; hit rate 63% among 1,600; shares compounds with TGFb inhibitor; also: % is scaled to controls: 0 for no effect and ±100 for the full control effect; nearly all actives have a fitted effect of over 65% in size
HepG2 tox-2 = toxic to HepG2 cells in TGF-b counterscreen. shares compounds with TGFb inhibitor. HepG2 CAGA-GFP viability, ATP luminescence, 18 h; cells stimulated with TGF-beta, 500 pg/mL. Potency, µM (top dose mostly 46.1 µM), inactives show at the highest dose activity, negative = cytotoxicity, hits mostly inhibitors. hit rate 27% among 1,600; also: % is scaled to controls: 0 for no effect and ±100 for the full control effect; nearly all actives have a fitted effect of over 70% in size
CCL64 TGFb inh = blocks TGF-b signaling in CCL64 reporter cells; shares compounds with TGFb inhibitor; CCL64 CAGA-GFP reporter, TGF-b stimulated, GFP fluorescence, 18 h; Potency, µM (titrated, usually from 46.1 µM), without a hit: at the highest dose activity, negative = inhibition, hits mostly inhibitors; hit rate 41% among 1,600; AID 720536; also: nearly all actives have a fitted effect of over 65% in size
COP TGFb inh = validation of TGF-b inhibitors in HepG2 COP promoter reporter; Potency, µM (series often up to 46.1 µM), inactives show top-dose activity, negative = inhibition, most hits filed as inhibitors; hit rate 3% among 1,600; shares compounds with TGFb inhibitor; HepG2 COP-GFP TGF-b reporter, GFP fluorescence, 18 h; cells stimulated by added recombinant TGF-beta; AID 720537; also: nearly all actives have a fitted effect of over 70% in size
* marks the source's active call; other numbers are inactive results; i = inactive; ? = inconclusive; / = not tested or not shown. Calls follow the shape of the dose curve; as a rule, active = well fitted curve in the direction sought with a large enough effect; inconclusive = small, poorly fitted or top-dose-only effect, or another doubt; inactive = no such curve, though single readings can be large; an effect the other way counts as inactive or inconclusive. Potency is read from the fitted curve at half-maximal effect.

SMILES	ATXN viability	ATXN2 expr inh	TGFb inhibitor	HT1080 IDH1KD tx	HepG2 tox-1	HT1080NT lethal	TGFb confirm	HepG2 tox-2	CCL64 TGFb inh	COP TGFb inh
COc1ccc(-n2nnnc2C(c2ccccc2OC(F)(F)F)N2CCC(n3c(=O)[nH]c4ccccc43)CC2)cc1 (configuration not stated)	?	?	11µM*	?	-6%	?	5.8µM*	?	?	66%
CCN(C(=O)Cn1c(=O)oc2cc(S(=O)(=O)N3CCCCCC3)ccc21)c1cccc(C)c1	/	/	/	/	-34%	/	/	/	/	/
COc1ccc(CN2CCc3nc(N4CCN(c5ccc(F)cc5)CC4)ncc3C2)c(OC)c1OC	i	?	?	/	-25%	/	/	/	/	/
c1ccc(CCN2CCCCC2)cc1	/	/	6%	/	5%	/	/	/	/	/
CC1OC(OC2CC(O)C3(CO)C4C(O)CC5(C)C(C6=CC(=O)OC6)CCC5(O)C4CCC3(O)C2)C(O)C(O)C1O (configuration not stated)	?	0.006µM*	1.1µM*	0.21µM*	-54%	0.13µM*	3.7µM*	0.29µM*	0.21µM*	37%
CCN(C(=O)Cn1c(=O)oc2cc(S(=O)(=O)N3CCCC3)ccc21)c1cccc(C)c1	/	/	/	/	-26%	/	/	/	/	/
O=C(Nc1ccc(Br)cc1)c1ccc(F)c(S(=O)(=O)N2CCCc3ccccc32)c1	/	/	?	/	-20%	/	/	/	/	/
CC(C)C[C@H](CN)CC(=O)O	/	-4%	/	/	/	/	/	/	/	/
CC[C@H]1CN2CCc3cc(OC)c(OC)cc3C2C[C@@H]1C[C@H]1NCCc2cc(OC)c(OC)cc21 (some centres not stated)	?	-76%	-109%	0.052µM*	-20%	0.052µM*	0.052µM*	2.9µM*	0.073µM*	35%
CC1=CC2OC3CC4OC(=O)C=CC=CC(C(C)O)OCC(O)C(C)CC(=O)OCC2(CC1O)C4(C)C31CO1 (configuration not stated)	?	-69%	-107%	/	4%	0.046µM*	0.041µM*	/	0.029µM*	-1%
O=C1NCN(c2ccccc2)C12CCN(C(c1cc3ccccc3o1)c1nnnn1C1CCCCC1)CC2 (configuration not stated)	?	?	10µM*	?	-111%	?	18µM*	?	23µM*	?
O=[N+]([O-])c1ccc(-[n+]2c(-c3ccccc3)cc(-c3ccccc3)cc2-c2ccccc2)cc1	i	/	-14%	?	-3%	?	/	/	/	/
COc1cc(=O)n2c(c1C(=O)N(C)Cc1nonc1C)CCN(C(=O)C1C(C)(C)C1(C)C)CC2	i	/	/	/	/	/	/	/	/	/
Oc1ccccc1-[n+]1c(-c2ccccc2)cc(-c2ccccc2)c(O)c1-c1ccccc1	i	-4%	11µM*	-5%	-26%	-15%	?	?	23µM*	-4%
COc1ccc(CC2NCC(O)C2OC(C)=O)cc1 (configuration not stated)	?	0.011µM*	0.11µM*	0.13µM*	7%	1.8µM*	0.1µM*	0.37µM*	0.082µM*	-23%
CCOC(=O)[C@]12Cc3ccccc3[C@H]1N(Cc1ccccc1)C(=O)c1ccccc12	?	?	-26%	7%	-30%	10%	/	/	/	/
COc1ccc(-n2nnnc2C(CCc2ccccc2)N2CCC(n3c(=O)[nH]c4ccccc43)CC2)cc1 (configuration not stated)	10µM*	?	11µM*	13µM*	-20%	16µM*	?	-28%	?	8%
CC(=O)OC1(C)CC(C)C(=O)C(C(O)CC2CC(=O)NC(=O)C2)C1 (configuration not stated)	?	0.03µM*	-92%	0.13µM*	-33%	1.6µM*	0.052µM*	0.13µM*	0.021µM*	5%
CCC(=O)c1cn(Cc2ccc(C#N)cc2)c2ccccc12	i	5%	0%	-5%	16%	-2%	/	/	/	/
Cc1cccc2c1=NC(=O)/C(=C/c1c(O)[nH]c(=O)[nH]c1=O)C=2	i	-4%	1%	-5%	-5%	1%	/	/	/	/
CCOc1cc(-c2c(C#N)c(=O)[nH]c3c2c(C)nn3-c2ccc(F)cc2)ccc1O	i	56%	?	-14%	-12%	-21%	/	/	/	/
Cc1ccc(S(=O)(=O)N(C)C[C@H]2Oc3c(NC(=O)Nc4cccc5ccccc45)cccc3C(=O)N([C@@H](C)CO)C[C@@H]2C)cc1	?	?	?	?	-4%	-24%	/	/	/	/
Cc1cc(-c2ccccc2)cc(-c2ccccc2)[n+]1CCc1ccccc1	?	?	?	-88%	-28%	-92%	/	/	/	/
